The source of these data is PubChem BioAssay (EPA / NIEHS).

Common to all, as to conditions: mRNA level, 48 h; actives raise or lower the signal
Read-out in experiment [1]: growth arrest and DNA damage 45 (GADD45B), GADD45B (gene 4616)
As to the kind of experiment: LTEA_HepaRG_GADD45B: Life Technologies and Expression Analysis (LTEA) Assay for growth arrest and DNA damage 45 (GADD45B) using HepaRG (AID 2283461). In a few lines: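 Differentiated HepaRG cells, plated 48 h then switched to serum-free induction medium, were exposed 48 h in duplicate to eight half-log concentrations from 100 uM in 0.5% DMSO; mRNA quantified by qRT-PCR, normalized to ACTB/GAPDH/POLR2A, bidirectional fit versus DMSO.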

Read-out in experiment [2]: ABC Transporter (ABCC3), ABCC3 (gene 8714)
Kind of experiment: LTEA_HepaRG_ABCC3: Life Technologies and Expression Analysis (LTEA) Assay for ABC Transporter (ABCC3) using HepaRG (AID 2283462). In a few lines: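 HepaRG cells in serum-free induction medium were exposed for 48 h in duplicate to 8-point half-log concentrations topping at 100 uM in 0.5% DMSO. ABCC3 mRNA was measured by qRT-PCR normalized to ACTB, GAPDH and POLR2A, with bidirectional fitting versus DMSO.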

Read-out in experiment [3]: ABC Transporter (ABCB11), ABCB11 (gene 8647)
Kind of experiment: LTEA_HepaRG_ABCB11: Life Technologies and Expression Analysis (LTEA) Assay for ABC Transporter (ABCB11) using HepaRG (AID 2283463). The method, boiled down: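 ABCB11 transcript levels quantified by TaqMan qRT-PCR against three housekeeping genes after 48 h chemical exposure of HepaRG cultures. Concentrations up to 100 uM in half-log steps, 0.5% DMSO vehicle; both induction and suppression scored.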

Read-out in experiment [4]: ABC Transporter (ABCC2), ABCC2 (gene 1244)
As to the kind of experiment: LTEA_HepaRG_ABCC2: Life Technologies and Expression Analysis (LTEA) Assay for ABC Transporter (ABCC2) using HepaRG (AID 2283464). In a few lines: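 HepaRG cells were plated 48 h, switched to serum-free induction medium, then exposed in duplicate for 48 h to 8 concentrations (top 100 uM, half-log steps, 0.5% DMSO). ABCC2 mRNA was measured by qRT-PCR normalized to ACTB/GAPDH/POLR2A; bidirectional fitting versus DMSO.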

Read-out in experiment [5]: Broad substrate specificity ATP-binding cassette transporter ABCG2 (Homo sapiens) (UniProt Q9UNQ0)
As to the kind of experiment: LTEA_HepaRG_ABCG2: Life Technologies and Expression Analysis (LTEA) Assay for ABC Transporter (ABCG2) using HepaRG (AID 2283465). In a few lines:
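ABCG2 transcript was quantified by TaqMan qRT-PCR against three housekeeping genes in HepaRG cells. Cells were treated in duplicate for 48 h across an 8-point half-log series up to 100 uM, with 0.5% DMSO vehicle. Gain or loss versus DMSO was fit.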

Read-out in experiment [6]: ATP-citrate lyase (ACLY), ACLY (gene 47)
Kind of experiment: LTEA_HepaRG_ACLY: Life Technologies and Expression Analysis (LTEA) Assay for ATP-citrate lyase (ACLY) using HepaRG (AID 2283466). In a few lines: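 ACLY mRNA quantified by qRT-PCR on Fluidigm arrays against three housekeeping genes, after 48 h chemical treatment of HepaRG cells (top concentration 100 uM, half-log steps, 0.5% DMSO vehicle). Up- or down-regulation fitted relative to DMSO.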

Read-out in experiment [7]: Peroxisomal acyl-coenzyme A oxidase 1 (ACOX1) gene, ACOX1 (gene 51)
As to the kind of experiment: LTEA_HepaRG_ACOX1: Life Technologies and Expression Analysis (LTEA) Assay for Peroxisomal acyl-coenzyme A oxidase 1 (ACOX1) gene using HepaRG (AID 2283467). In a few lines:
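ACOX1 transcript levels were quantified by TaqMan qRT-PCR against three housekeeping genes after 48 h chemical exposure of differentiated human HepaRG cells. Exposure used eight half-log steps topping at 100 uM, 0.5% DMSO vehicle, in duplicate. Bidirectional curve fits were made relative to DMSO.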

Read-out in experiment [8]: Alkaline Phosphatase, Placental (ALPP) gene, ALPP (gene 250)
Kind of experiment: LTEA_HepaRG_ALPP: Life Technologies and Expression Analysis (LTEA) Assay for Alkaline Phosphatase, Placental (ALPP) gene using HepaRG (AID 2283468). The method, boiled down:
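Differentiated human HepaRG cells were plated and cultured 48 h, then exposed in duplicate for 48 h in serum-free induction medium to eight half-log concentrations from 100 uM in 0.5% DMSO. ALPP mRNA was measured by TaqMan qRT-PCR, normalized to ACTB, GAPDH, POLR2A.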

Read-out in experiment [9]: Bcl-2 (BAD) gene, BAD (gene 572)
Kind of experiment: LTEA_HepaRG_BAD: Life Technologies and Expression Analysis (LTEA) Assay for Bcl-2 (BAD) gene using HepaRG (AID 2283469). The method, boiled down: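 Read-out: qRT-PCR of BAD mRNA, normalized to three housekeeping genes. Human HepaRG cultures got 48 h chemical exposure in 0.5% DMSO, duplicate eight-point half-log series topping at 100 uM. Gain or loss of signal fitted versus DMSO vehicle.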

Read-out in experiment [10]: ABC Transporter (ABCB1), ABCB1 (gene 5243)
Kind of experiment: LTEA_HepaRG_ABCB1: Life Technologies and Expression Analysis (LTEA) Assay for ABC Transporter (ABCB1) using HepaRG (AID 2283460). The method, boiled down:
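ABCB1 transcript level measured by TaqMan qRT-PCR against three housekeeping genes after 48 h chemical exposure of differentiated HepaRG cells. Top concentration 100 uM, half-log steps, eight points, 0.5% DMSO vehicle; bidirectional fit relative to DMSO.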

SMILES strings stand for the structures. Values joined by “and” are separate entries in the source; they are usually repeats but may differ in a detail not shown here. Equal entries are not always repeated. Some compounds were tested as several samples or in several runs, with calls that do not always agree. Active and inactive are the calls of the source. How the source made its calls: active means hit-call score of the fitted dose curve at least 0.9, where 1 is the maximum; inactive means score below 0.9.

Chain of Broad substrate specificity ATP-binding cassette transporter ABCG2 (Homo sapiens) (Q9UNQ0 whole entry, looked up): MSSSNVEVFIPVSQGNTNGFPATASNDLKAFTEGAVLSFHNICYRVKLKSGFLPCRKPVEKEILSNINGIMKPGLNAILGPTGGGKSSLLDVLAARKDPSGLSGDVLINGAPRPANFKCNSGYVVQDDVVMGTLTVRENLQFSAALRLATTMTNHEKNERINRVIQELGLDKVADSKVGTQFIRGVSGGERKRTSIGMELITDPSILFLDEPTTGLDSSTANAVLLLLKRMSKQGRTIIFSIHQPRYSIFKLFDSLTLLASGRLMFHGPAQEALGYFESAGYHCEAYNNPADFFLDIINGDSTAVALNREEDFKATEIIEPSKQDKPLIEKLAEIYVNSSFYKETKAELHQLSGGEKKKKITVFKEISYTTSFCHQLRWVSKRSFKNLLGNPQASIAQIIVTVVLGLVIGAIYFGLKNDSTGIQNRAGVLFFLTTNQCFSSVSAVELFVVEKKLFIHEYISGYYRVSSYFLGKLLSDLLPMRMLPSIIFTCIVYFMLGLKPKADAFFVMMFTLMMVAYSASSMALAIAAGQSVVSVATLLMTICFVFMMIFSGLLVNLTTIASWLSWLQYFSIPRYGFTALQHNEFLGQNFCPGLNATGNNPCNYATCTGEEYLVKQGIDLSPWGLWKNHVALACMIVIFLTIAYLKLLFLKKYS

Consider `Cc1[nH]c(=O)n(C(C)(C)C)c(=O)c1Cl`, for which the result in experiment [1], in [2], in experiment [3], in experiment [4], in experiment [5] and in experiment [6] was inactive. Moreover, the result in [7], in [8] and in experiment [9] was inactive.
As for `CNC(=O)Oc1ccccc1OC(C)C`, the result in experiment [1], in [2], in [3], in [4] and in experiment [5] was inactive.
On to `O=[N+]([O-])/N=C1\NCCN1Cc1ccc(Cl)nc1`, for which the AC50 (in general, the concentration at which the activity in the assay is half-maximal) was 15.9 µM (active) in experiment [10]; 26.6 µM (active) in experiment [3]; 24.9 µM (active) in [4]; 35.3 µM (active) in experiment [5]; 29.7 µM (active) in [7]. The compound was classed as inactive in experiment [1], in [2], in experiment [6] and in experiment [8].
Regarding `CNC(=O)/C=C(\C)OP(=O)(OC)OC`, the compound was called inactive in [1], in experiment [2], in experiment [3], in experiment [4], in experiment [5] and in [6]. The result in experiment [8] was inactive.
For the compound `CCC(C)Nc1c([N+](=O)[O-])cc(C(C)(C)C)cc1[N+](=O)[O-]` (configuration not stated), the call in experiment [1], in experiment [2], in [3], in experiment [6] and in experiment [8] was inactive. Besides, the AC50 in [4] was 17.8 µM (active); in experiment [5], 22 µM (active).
For the compound `Oc1cc(Cl)ccc1Oc1ccc(Cl)cc1Cl`, the result in experiment [1], in experiment [2], in experiment [3], in experiment [4], in experiment [5] and in experiment [6] was inactive. Besides, the call in [8] was inactive. The AC50 in experiment [3] is 73.3 µM (active) and 75.5 µM (active).
In the case of `CCCN(CCOc1c(Cl)cc(Cl)cc1Cl)C(=O)n1ccnc1`, the AC50 is 3.22 µM (active) in experiment [10]; 25.5 µM (active) in experiment [3]; 84.8 µM (active) in experiment [4]; 10.8 µM (active) in experiment [5]; 12.5 µM (active) in [6]; 35.6 µM (active) in experiment [8]. Further, the compound was classed as inactive in experiment [1] and in experiment [2].
With `CC(C)N(C(=O)COc1nnc(C(F)(F)F)s1)c1ccc(F)cc1`, the outcome in experiment [10], in experiment [1], in [2], in experiment [4], in experiment [5] and in [6] was inactive. Besides, in experiment [8], the compound was called inactive. The AC50 in experiment [3] is 50 µM (active).
With `CCC(C)(C)C(=O)OC1=C(c2ccc(Cl)cc2Cl)C(=O)OC12CCCCC2`, the compound was classed as inactive in experiment [1], in experiment [2], in experiment [4], in experiment [5], in [6] and in experiment [8]. Further, the AC50 in experiment [3] was 20.7 µM (active).
Regarding `ClC1C(Cl)C(Cl)C(Cl)C(Cl)C1Cl` (configuration not stated), the AC50 in experiment [10] was 1.54 µM (active) and 4.45 µM (active); in [4], 3.62 µM (active); in experiment [5], 3.28 µM (active). In addition, the compound was called inactive in experiment [1], in experiment [2], in experiment [3], in [5], in experiment [6] and in experiment [8].
Turning to `C#CCN1C(=O)COc2cc(F)c(N3C(=O)C4=C(CCCC4)C3=O)cc21`, the result in experiment [1], in experiment [2], in [5], in experiment [6] and in experiment [8] was inactive. Further, the AC50 in experiment [3] is 50 µM (active); in experiment [4], 8.81 µM (active).
In the case of `CCOC1Oc2ccc(OS(C)(=O)=O)cc2C1(C)C` (configuration not stated), the compound was classed as inactive in experiment [1] and in experiment [4]. Moreover, the AC50 in [2] is 66.7 µM (active); in [3], 73 µM (active); in experiment [5], 28.2 µM (active); in [6] it was 82.6 µM (active); in [8], 43.6 µM (active).
In the case of `CCN(CC)C(=O)SCc1ccc(Cl)cc1`, the result in experiment [1], in experiment [2], in experiment [3], in [4], in [5] and in experiment [6] was inactive. Moreover, the compound was classed as inactive in experiment [7] and in experiment [8].
As for `CNC(=O)Oc1cccc(N=CN(C)C)c1`, the result in [1], in experiment [2], in experiment [3], in [4], in experiment [5] and in experiment [6] was inactive. In addition, the outcome in [7] and in experiment [8] was inactive.
`N#Cc1c(Cl)c(Cl)c(Cl)c(C#N)c1Cl`: the outcome in experiment [1], in experiment [2], in experiment [4], in experiment [5] and in experiment [6] was inactive. Also, the AC50 in [3] is 47.1 µM (active).
On to `O=C(Nc1ccccc1)Nc1cnns1`, for which the call in experiment [1], in [5] and in experiment [6] was inactive. The AC50 is 78.6 µM (active) in [2], 63.6 µM (active) in experiment [3], 89.5 µM (active) in experiment [4] and 78.6 µM (active) in [8].
For the compound `CC(C)OC(=O)Nc1cccc(Cl)c1`, the result in [1], in [2], in [3], in experiment [4], in experiment [5] and in experiment [6] was inactive. Also, the compound was classed as inactive in experiment [8].
On to `COc1nn(CSP(=S)(OC)OC)c(=O)s1`, for which the compound was classed as inactive in experiment [10], in [1], in [2], in experiment [3], in [4] and in experiment [5]. Moreover, the call in experiment [6], in experiment [7] and in [8] was inactive.
Consider `O=C(O)COc1ccc(Cl)cc1Cl`, for which the result in experiment [1], in [2], in experiment [4], in experiment [5], in experiment [6] and in [8] was inactive. Besides, the AC50 in experiment [3] was 31.2 µM (active).
For `CN1CSC(=S)N(C)C1`, the compound was classed as inactive in experiment [1], in experiment [2], in experiment [3], in [4], in experiment [5] and in experiment [6]. Besides, the outcome in experiment [7] and in experiment [8] was inactive.
Regarding `CC(C)(C)C(O)C(Oc1ccc(Cl)cc1)n1cncn1` (configuration not stated), the outcome in [1], in [2], in experiment [3], in [4], in experiment [5] and in experiment [8] was inactive. Also, the AC50 in experiment [3] is 9.92 µM (active); in experiment [4], 2.47 µM (active); in [6], 73.6 µM (active) and 50 µM (active) and 34.1 µM (active).
Regarding `O=S(=O)(O)C(F)(F)C(F)(F)C(F)(F)C(F)(F)C(F)(F)C(F)(F)C(F)(F)C(F)(F)F`, the call in [1], in [2], in experiment [3], in experiment [4], in [5] and in [6] was inactive. The outcome in experiment [8] was inactive. Moreover, the AC50 is 90.7 µM (active) and 85.1 µM (active) and 86.6 µM (active) in experiment [3]; 14.2 µM (active) and 90.7 µM (active) in experiment [4]; 14.4 µM (active) and 7.01 µM (active) in experiment [5]; 50 µM (active) and 9.92 µM (active) in [6]; 36.6 µM (active) and 50 µM (active) and 48 µM (active) in [8].
